# Laboratory results reported in PubChem BioAssay AID743105 (Vanderbilt Specialized Chemistry Center, 2013).
# A number with no mark means an inactive call. How the calls were made is not given here.
# Target: Muscarinic acetylcholine receptor M4 (Homo sapiens) (UniProt P08173)
# Assay: off-target M4 muscarinic calcium response – cell-based, CHO-K1 hM4/Gqi5, Fluo-4 calcium flux, ACh EC20, counter-screen for M5 NAM project (AID 743105)
# Settings: series mostly up to 30 µM; response, % of max ACh: at the top concentration
# Sequence of Muscarinic acetylcholine receptor M4 (Homo sapiens) (P08173 whole entry, looked up): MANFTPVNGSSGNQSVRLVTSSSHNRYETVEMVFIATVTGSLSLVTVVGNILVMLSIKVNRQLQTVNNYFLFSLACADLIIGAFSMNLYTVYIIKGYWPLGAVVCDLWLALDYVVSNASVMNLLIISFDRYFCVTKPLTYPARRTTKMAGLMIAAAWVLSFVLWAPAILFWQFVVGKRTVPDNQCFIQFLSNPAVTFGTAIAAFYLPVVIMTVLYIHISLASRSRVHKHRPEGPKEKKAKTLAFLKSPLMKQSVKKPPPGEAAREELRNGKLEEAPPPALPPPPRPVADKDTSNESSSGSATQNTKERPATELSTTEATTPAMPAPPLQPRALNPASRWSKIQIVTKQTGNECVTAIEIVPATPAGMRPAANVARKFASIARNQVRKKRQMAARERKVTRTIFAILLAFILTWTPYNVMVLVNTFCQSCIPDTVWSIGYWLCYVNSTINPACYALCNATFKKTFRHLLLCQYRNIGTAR
row,SMILES,"response, % of max ACh"
1,O=C(c1cc(F)cc(F)c1)N1CCN2C(=O)c3ccccc3C12c1ccc(Cl)cc1 (stereo not given),86.8
2,O=C(c1ccc(F)cc1)N1CCN2C(=O)c3ccccc3C12c1ccccc1 (stereo not given),71.3
3,O=C(c1ccc(F)c(F)c1)N1CCN2C(=O)c3ccccc3[C@@]12c1ccc(Cl)cc1,88
4,O=C(c1ccc(F)c(F)c1)N1CCN2C(=O)c3ccccc3C12c1ccccc1 (stereo not given),94.7
5,O=C(c1ccc(F)c(F)c1)N1CCN2C(=O)c3ccccc3C12c1ccc(Cl)cc1 (stereo not given),92.4
